Experimental findings from PubChem BioAssay AID1345082 (National Center for Advancing Translational Sciences (NCATS), 2018) are described below.

Hit rate of the full screen: of about 94,000 compounds, about 4,000 (4.3%) were called active. Roughly 29% stayed inconclusive and do not appear here. Calls come from the whole dose curve; as a rule, active = well fitted inhibition curve with a large enough effect; inconclusive = small, poorly fitted or top-dose-only effect; inactive = no such curve, though single readings can be large or run the other way. The list comes from a sample in which actives are over-represented; it also holds similar structures and randomly drawn compounds. Entries that show only a call come without a potency.
Potency is the fitted concentration of half-maximal effect.

This assay in a line: Cytotoxic Profiling in NIH 3T3 Cell Line of Diverse Libraries Using Quantitative High-Throughput Screening. Note: nearly all actives have a fitted effect of over 55% in size. The following applies: NIH 3T3 viability, CellTiter-Glo ATP luminescence, 48-72 h; series mostly up to 96.7 µM. An outline of the steps:
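ATP-dependent luminescence (CellTiter-Glo) served as the viability signal for NIH 3T3 cells treated with compound for 48 or 72 hr at 37 °C.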
Take `c1ccc(CN2CCNc3cc(NCc4cccnc4)ncc3C2)cc1`: the Potency is 50.1 µM (active).

Regarding `Cc1ccc(CN2C[C@@H](CO)[C@H](c3nc(C)no3)C2)nc1`, the Potency result was “inactive”.

As to `O=C(c1ccc(Cl)cc1)N1CCCC2(CNc3ncccc3[S+](=O)([O-])N2)C1` (configuration not stated), the Potency result was “inactive”.

Turning to `CCc1cc(=O)n(CC(=O)Nc2ccccc2F)c(-c2cccc(F)c2)n1`, the Potency result is “inactive”.

`CC(=O)Nc1ccc(NC(=O)Cn2nc3c(cc2=O)CCCCC3)cc1`: the Potency entry is “inactive”.

With `Cc1cc(C(=O)NCC(C)C)c2c(C3CCNC3)noc2n1` (configuration not stated), the Potency result was “inactive”.

For the compound `O=C(CCNc1cnc2cnccn12)NC1CCN(Cc2ccccc2)CC1`, the Potency entry was “inactive”.

Turning to `COc1ccc(-c2cc(C[C@H]3CNCC[C@H]3CC(=O)NCCN(C)C)no2)cc1`, the Potency result was “inactive”.

For the compound `CCOC(=O)C1=CN(CC(=O)NCCc2ccc(Cl)cc2)S(=O)(=O)N=C1C`, the Potency entry is “inactive”.

With `O=C(O)C[C@@H]1CCN(C(=O)Nc2ccccc2)C[C@@H]1CC1=NCCc2cc(F)ccc21`, the Potency result was “inactive”.

With `COc1ccc(-c2cc(C(=O)NCC#N)c3cnn(C)c3n2)cc1`, the Potency was 15.8 µM (active).

Consider `CCn1cc(C(=O)N2CC(COC)C3(CCNCC3)C2)cn1` (configuration not stated), for which the Potency result was “inactive”.

On to `O=C1CCN(Cc2ccncc2)CCCC(C(=O)Nc2cccc(F)c2)CCN1` (configuration not stated), for which the Potency entry is “inactive”.

As for `COc1ccc2cc(-c3[nH]ncc3CN3CCN(c4cccc(C)n4)CC3)ccc2c1`, the Potency is 28.2 µM (active).

As to `O=C1CCN(C(=O)Cc2cccc(F)c2)CCCC(c2nc(-c3cccnc3)no2)CCN1` (configuration not stated), the Potency result is “inactive”.

`COC(=O)[C@@H]1Cc2ncn(Cc3ccc(OC)cc3)c2CN1S(C)(=O)=O`: the Potency result was “inactive”.

`CN(CC1CCOCC1)C(=O)Cc1ccsc1`: the Potency result is “inactive”.

For `COc1ccc(N2CCC(NS(=O)(=O)C3CC3)C2=O)cc1` (configuration not stated), the Potency entry was “inactive”.

For `COc1ccc(-c2[nH]ncc2CN2CCCC(C(=O)NCc3ccccc3)CCNC(=O)CC2)cc1` (configuration not stated), the Potency result was “inactive”.

Regarding `COc1ccc(CNC(=O)CC[C@@H]2CNC(=O)[C@@H]3C[C@H](NC(=O)NC(C)C)CN23)cc1`, the Potency result is “inactive”.

As to `COCCOCC(=O)N1CCC2(CC1)CC(N(C(=O)c1ccccc1)C1CC1)CCO2` (configuration not stated), the Potency result was “inactive”.

On to `COC1CCOC2(CCN(C(=O)NCc3ccc(C)cc3)CC2)C1` (configuration not stated), for which the Potency entry was “inactive”.

For the compound `CN(C)CCN(C)C(=O)c1ccc2c(c1)NC(C)(COc1ccc3[nH]ccc3c1)CO2` (configuration not stated), the Potency is 79.4 µM (active).

Take `CN1C(=O)CC[C@]2(C(=O)NCC3CCCCC3)CCCC[C@@H]12`: the Potency result is “inactive”.

As for `O=Cc1ccccc1-c1ccc(O)cc1`, the Potency is 79.4 µM (active).

Consider `Cc1oc2c(c1C(=O)NCCN1CCCC1)CN(Cc1ccc(F)cc1)CC2`, for which the Potency result was “inactive”.

Regarding `CC(C)NC(=O)C1(CCO)CC12CCOCC2` (configuration not stated), the Potency entry is “inactive”.

For the compound `COCCC1(NC(=O)c2ccccc2)CCN(Cc2ccc(F)cc2F)CC1`, the Potency result was “inactive”.

With `CC(C)(CC(=O)O)CC(=O)N[C@H]1CO[C@H]2[C@@H]1OC[C@@H]2n1nnnc1-c1ccccc1`, the Potency entry is “inactive”.

As for `COCCOc1ccc(-c2noc([C@@H]3CCCN3Cc3cccnc3)n2)cn1`, the Potency entry is “inactive”.

On to `CNC(=O)c1cc(C)nc2onc(C3CCN(C(=O)C4CCCCC4)C3)c12` (configuration not stated), for which the Potency entry was “inactive”.

As for `CC(C)N(C)Cc1nnnn1CC(=O)NCc1ccc2nonc2c1`, the Potency entry was “inactive”.

Turning to `OC[C@@H]1O[C@H](CNC2CCOCC2)[C@H](N2CCCC2)[C@@H]1O`, the Potency result is “inactive”.

With `O=C(C1CCOC1)N1CCC(N(Cc2ccccc2)C2CCOCC2)CC1` (configuration not stated), the Potency result is “inactive”.

With `CCOc1ccccc1C1NC(=O)N(CC(=O)Nc2c(C)cccc2Cl)C2=C1C(=O)OC2` (configuration not stated), the Potency result was “inactive”.

`CC(C)(C)c1coc([C@@H]2COCCN2Cc2ccc(F)cc2)n1`: the Potency entry is “inactive”.

Regarding `COc1cccc([S+](=O)([O-])N2CCC3(C2)N=C(c2ccncc2)C(=O)N3)c1` (configuration not stated), the Potency result was “inactive”.

As to `O=C(NCC1CN(Cc2ccccc2)CC12CN(c1ccccc1)C2)Nc1ccccc1` (configuration not stated), the Potency was 39.8 µM (active).

On to `COCCNC(=O)[C@@H]1CCC[C@@H](NCc2ccc(F)cc2)CN(C)C(=O)C1`, for which the Potency entry is “inactive”.

For `CNC(=O)[C@@H](c1ccccc1F)N1CCC[C@H]1C(=O)NCCOC`, the Potency result is “inactive”.

On to `O=C(Cc1ccc(F)cc1)NC1CCN(c2cc(-c3ccc(Cl)cc3)[nH]n2)CC1`, for which the Potency entry was “inactive”.

Consider `COc1ccc(CN2CCN3C(=O)N(c4ccccc4)C[C@H]3C2)cn1`, for which the Potency result was “inactive”.

`O=C(NCCc1ccc(Cl)cc1)c1ccc2oc(-c3cccnc3)nc2c1`: the Potency result was “inactive”.

Consider `CN(C)C(=O)N1CCCC1C(=O)N1CCC(c2nc3ccncc3[nH]2)C1` (configuration not stated), for which the Potency entry was “inactive”.

Regarding `COCCNC(=O)c1nc(-c2cc(Cl)cc(Cl)c2)c2ccccn12`, the Potency entry was “inactive”.

With `Cc1noc([C@@H]2CN(S(=O)(=O)c3cccs3)C[C@H]2C(N)=O)n1`, the Potency entry was “inactive”.

Take `CCc1noc(-c2ccn3c(CNC(=O)c4ccco4)nnc3c2)n1`: the Potency entry is “inactive”.

As to `CCOc1cc(C(=O)N2CCCN(c3cc(-c4ccccc4)[nH]n3)CC2)cc(OCC)c1OCC`, the Potency result was “inactive”.

With `COc1ccc(-c2ccccc2C(=O)N2CCC(NC(=O)Cc3ccc(F)cc3)CC2)nn1`, the Potency entry was “inactive”.

With `CC(=O)N1CCCC(c2nn(-c3ccccc3)c(=O)[nH]2)C1` (configuration not stated), the Potency result was “inactive”.

In the case of `C[C@@H]1CN(C(=O)CNS(=O)(=O)c2cccs2)C[C@@]1(O)C1CC1`, the Potency result is “inactive”.

Consider `Cc1cc(CNC(=O)C2CCCN(C3CCN(CCc4ccccc4)CC3)C2)on1` (configuration not stated), for which the Potency result was “inactive”.

Turning to `CCNC(=O)O[C@@H]1CO[C@H]2[C@@H]1OC[C@@H]2NC(=O)c1cccc(C(=O)OC)c1`, the Potency entry was “inactive”.

Take `CC(C)C[C@@H]1N[C@H](C(=O)NC(C)C)Cc2c[nH]c3cccc1c23`: the Potency was 100 µM (active).

With `O=C(Cc1ccc(F)cc1)NC1CCN(c2nc3ncccc3o2)C1` (configuration not stated), the Potency result was “inactive”.

Consider `Cc1nn2c(c1-c1ccccc1-c1ccccc1)N(CC1CC1)CCC2`, for which the Potency was 3.16 µM (active).

As to `CN(C)Cc1cn(C[C@H]2C[C@@H](NS(=O)(=O)c3ccccc3)[C@H](O)[C@@H]2O)nn1`, the Potency entry was “inactive”.

Regarding `CC(C)(C)c1coc([C@@H]2COCCN2C2CCC2)n1`, the Potency result is “inactive”.

For the compound `Cc1noc(C)c1CC(=O)N1CCC(c2n[nH]c(=O)n2Cc2ccc(F)cc2)CC1`, the Potency result is “inactive”.

Turning to `O=C(NC1CCCC1)N1CCC(c2noc(-c3ccccc3)n2)C1` (configuration not stated), the Potency is 39.8 µM (active).

With `O=C(COc1ccc(NC(=O)C2CC2)cn1)NCc1ccc(F)cc1F`, the Potency entry is “inactive”.

Consider `O=C(NC1CCN(c2cc(-c3ccc(F)cc3)[nH]n2)C1)c1cc2ccccc2[nH]1` (configuration not stated), for which the Potency was 39.8 µM (active).

Consider `Cc1ccccc1S(=O)(=O)N1C[C@@H]2CCCN3CCC[C@@H]([C@H]23)[C@H]1CCCC(=O)N1CCOCC1`, for which the Potency entry was “inactive”.

With `CC(C)(C)OCC1CN(Cc2cccs2)C(=O)c2cccnc2O1` (configuration not stated), the Potency result was “inactive”.

For `CN(C)C(=O)c1nc(-c2ccc(Cl)cc2Cl)c2cnccn12`, the Potency result was “inactive”.

For `CCn1cc(S(=O)(=O)N2CC[C@H](CNC(C)=O)[C@H](N(C)C)C2)cn1`, the Potency entry was “inactive”.

For the compound `COCc1cc(C[C@@H]2CC[C@H](O)[C@@H](CN(CC3CCCCC3)CC3CCCCC3)O2)no1`, the Potency result was “inactive”.

With `O=C(c1ccc(F)cc1)N1CCC[C@H]1c1nc(-c2ccccc2Cl)no1`, the Potency entry was “inactive”.

Take `COCCNC(=O)N1CCc2nn(Cc3ccccc3)c(=O)n2CC1`: the Potency result was “inactive”.

On to `N#Cc1cccc(NC(=O)O[C@@H]2CO[C@H]3[C@@H]2OC[C@@H]3Nc2nccc(-c3ccccc3)n2)c1`, for which the Potency is 35.5 µM (active).

Take `COc1cccc(CCC(=O)N2C[C@@H](Oc3ccccc3)C[C@@H]2C(=O)N2CCOCC2)c1`: the Potency entry was “inactive”.

For `O=C(Cn1ccnc1)N1CCC(c2noc(-c3ccncc3)n2)C1` (configuration not stated), the Potency result is “inactive”.

For the compound `COc1ccc(NC(=O)CC2CCOCC2)cc1`, the Potency result was “inactive”.

As to `CN1CCC(N2CC[C@H](c3nc4ccccc4s3)C2)CC1`, the Potency was 35.5 µM (active).

For `CCNC(=O)O[C@@H]1CO[C@H]2[C@@H]1OC[C@@H]2NC(=S)Nc1cccc2ccccc12`, the Potency is 79.4 µM (active).

As for `Cc1cc(C2CCCN2C(=O)c2ccc(F)c(F)c2)on1` (configuration not stated), the Potency entry is “inactive”.

On to `CN(C)CCNC(=O)C[C@@H]1c2nc(NC(=O)c3ccc(C(C)(C)C)cc3)sc2C[C@@H]2[C@](C)(CO)[C@H](O)CC[C@]21C`, for which the Potency is 25.1 µM (active).

For the compound `Cn1cnnc1CC1CCCN(C(=O)c2ccsc2)C1` (configuration not stated), the Potency entry is “inactive”.

Consider `Cc1nc(N2CCC(NC(=O)c3cnccn3)CC2)cc(C(F)(F)F)n1`, for which the Potency entry was “inactive”.

On to `COCCN1CCOC2(CCN(Cc3ccc(F)cc3F)CC2)C1=O`, for which the Potency result is “inactive”.

On to `COc1ccc(-c2nc(CN3CCOC(CN)C3)c(C)o2)c2ccccc12` (configuration not stated), for which the Potency is 25.1 µM (active).

With `COC(=O)[C@@H]1C[C@@H](NC(=O)c2ccc(-c3nnn(C)n3)cc2)CN1C`, the Potency entry is “inactive”.

With `Cc1cc(C(=O)N2CCn3nc(C(=O)Nc4ccccc4)cc3C2)cc(=O)[nH]1`, the Potency entry was “inactive”.

For the compound `Cc1ccccc1CNC[C@H]1O[C@@H]2C[C@@H](CC(=O)NC(C)C)O[C@@H]2[C@@H]1O`, the Potency result is “inactive”.

As for `Cc1noc2c(N3CC[S+](=O)([O-])CC3)cc(-c3ccc(Cl)cc3)nc12`, the Potency is 10 µM (active).

For the compound `O=C(c1cnccn1)N1CCC[C@H](n2c(=O)n(CC3CC3)c3cccnc32)C1`, the Potency result was “inactive”.

In the case of `CCOc1ccc(NC(=O)Cn2c(N3CCOCC3)nc(COC)cc2=O)cc1`, the Potency entry was “inactive”.

On to `COc1ccc2[nH]cc(CCNC(=O)CC3=C4CCCCC4N(C)C3=O)c2c1` (configuration not stated), for which the Potency result is “inactive”.

Turning to `CC1CCC2(CC1)OCC(C(=O)NCc1ccc3c(c1)OCO3)N2C(=O)c1ccccc1F` (configuration not stated), the Potency is 20 µM (active).

As to `O=C(Nc1cccc(Cl)c1)c1cnc2c(c1)N(C(=O)CCc1ccccc1)CCC2`, the Potency entry is “inactive”.

For `COc1ccccc1-c1cnc(NC(=O)c2ccc(Cl)cc2)c2c1CCO2`, the Potency is 79.4 µM (active).

`CC(C)(C)CC(=O)Nc1ccc2c(N3CCOCC3)ncnc2c1`: the Potency entry was “inactive”.

`O=C(Nc1ccccc1)C1CN(S(=O)(=O)c2cccnc2)CC12CCCCC2` (configuration not stated): the Potency result is “inactive”.

`c1ccc2sc(C3CCCN(Cc4cc5n(n4)CCNC5)C3)nc2c1` (configuration not stated): the Potency result was “inactive”.

Consider `O=C(NC1CCc2nn(CC3CC3)c(=O)n2CC1)c1ccc(Cn2ccnc2)o1` (configuration not stated), for which the Potency result is “inactive”.

In the case of `CCc1ccccc1S(=O)(=O)N1CCN(C2(CC)CCN(C(=O)C(C)C)C2)CC1` (configuration not stated), the Potency result was “inactive”.

For the compound `CCN(C1CCOCC1)C1CN(C(=O)C2CC2)C1`, the Potency entry is “inactive”.
